Sampled rows, rich in hits. Any-hit rate of the full collection: about 17%.
HT1080 IDH1KD tx: HT-1080 IDH1 knockdown cell toxicity (counter line) | HT-1080 IDH1 knockdown viability, ATP luminescence, 48 h | Potency, µM (top dose mostly 46.1 µM), without a hit: at the top dose activity, negative = toxicity, most hits filed as cytotoxic | 2% of 360,000 active | AID 686971;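 further: 0% = DMSO wells and -100% = cell-free medium wells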
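HT-1080-IDH1KD cells (IDH1 knocked down), 750/well in RPMI with 5% FBS, treated with compound 48 h at 37 degrees C. Viability by CellTiter-Glo luminescence, normalised to DMSO and no-cell wells; concentration-response curves classed.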
TGFb SMAD3 inh: blocks TGF-b signaling; HepG2 CAGA-GFP TGF-b/SMAD3 reporter, GFP fluorescence, 18 h; TGF-beta stimulated, 500 pg/mL final; Potency, µM (series often up to 46.1 µM), without a hit: top-dose activity, negative = inhibition, most hits filed as inhibitors; 1.2% of 410,000 active; AID 588855; further: on the % scale 0 is the no-effect control and ±100 the full control effect; nearly all actives have a fitted effect of over 65% in size
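HEPG2 CAGA-GFP, 1000 cells/well; 2 h settle, 37 C; cpd via pin tool; TGF-b 500 pg/mL final; 18 h, 37 C; GFP imaging ex488/em500-530; %Activity normalised to -TGF-b and +DMSO controls; CRC fit, curve class.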
DT40 TDP1 CPT: growth inhibition of DT40 Tdp1-/-;hTDP1 cells with camptothecin (screen for TDP1 inhibitors); chicken DT40 Tdp1-/-;hTDP1 cells + 20 nM CPT, ATP luminescence, 48 h; Potency, µM (series often up to 46.2 µM), without a hit: at the top dose activity change, negative = growth inhibition, actives largely listed as inhibitors; 12% of 420,000 active; further: on the % scale 0 is the no-effect control and ±100 the full control effect; nearly all actives have a fitted effect of over 55% in size
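Cell growth measured by CellTiter-Glo luminescence after a minimum 48 h, 37 C compound exposure with 20 nM CPT in Tdp1-knockout DT40 cells stably expressing hTDP1, seeded 400/well; qHTS titration format.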
HT1080NT lethal: kills 2HG-producing HT-1080-NT fibrosarcoma cells. 1.6% of 360,000 active. Potency, µM (doses to about 46.1 µM), without a hit: at the top dose activity, negative = less viability, hits mostly cytotoxic. HT-1080-NT fibrosarcoma viability, CellTiter-Glo ATP luminescence, 48 h;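 further: NT is the 2HG producing partner of a matched IDH1 knockdown line; 0% = DMSO-treated cells and -100% = media-only wells without cells; nearly all actives have a fitted effect of over 55% in size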
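A 48-hour cytotoxicity screen used HT-1080-NT cells plated 2 hours before compound delivery. ATP-based CellTiter-Glo luminescence measured viability, normalized to DMSO and no-cell controls.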
HepG2 tox: kills HepG2 cells in TGF-b inhibitor counter-screen. Potency, µM (series often up to 46.1 µM), for the others: at the highest dose activity change, negative = cytotoxicity, most hits filed as cytotoxic. 0.76% of 410,000 active. HepG2 CAGA-GFP viability, ATP luminescence, 18 h
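HepG2 CAGA-GFP cells (1000/well, DMEM with 1% FBS) received compound, then TGF-beta at 500 pg/mL final, and were incubated 18 hours at 37 degrees C. Viability was read by CellTiter-Glo luminescence. Media-only wells were set as complete cell-killing and DMSO as no toxicity.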
TDP1 cell noCPT: qHTS for Inhibitors of human tyrosyl-DNA phosphodiesterase 1 (TDP1): qHTS in cells in absence of CPT; 15% of 420,000 active; DT40 Tdp1-/- hTDP1 cells, no CPT, ATP luminescence, 48 h; AID 686978, 2013; Potency, µM (top dose mostly 46.2 µM), without a hit: at the highest dose activity change, negative = growth inhibition, usual class: inhibitors; further: on the % scale 0 is the no-effect control and ±100 the full control effect; nearly all actives have a fitted effect of over 55% in size
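Compound effects on proliferation are scored in DT40 Tdp1-/-;hTDP1 cells in the absence of CPT. ATP levels (CellTiter-Glo luminescence) are recorded after a ≥48 hr, 37 °C incubation.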
Numbers without * were called inactive; ? = inconclusive; . = not tested or not shown; [ ] = dose if it differs, or a comment. The call rests on the fitted dose curve; in most records, active means well fitted curve in the direction sought with a large enough effect; inconclusive means small, poorly fitted or top-dose-only effect, or another doubt; inactive means no such curve, though single readings can be large; an effect the other way counts as inactive or inconclusive. Potency means the concentration at half of the fitted maximal effect.

SMILES | HT1080 IDH1KD tx | TGFb SMAD3 inh | DT40 TDP1 CPT | HT1080NT lethal | HepG2 tox | TDP1 cell noCPT
CCOC(=O)C1CCN(S(=O)(=O)c2ccc3c(c2)N(C(C)=O)CC(C)S3)CC1 (stereo not drawn) | -13% | -3% | ? | -6% | 0% | ?
Cc1ccc(N(CCC(=O)O)S(=O)(=O)c2ccccc2)cc1 | 7% | -3% | -11% | 2% | -2% | -8%
CCOc1ccc(CCNC(=O)CCCn2nc(C)c3c(C)n(-c4ccccc4)nc3c2=O)cc1 | -16% | -1% | ? | 1% | -1% | 8%
O=C(c1cccc(Oc2c(Cl)cccc2[N+](=O)[O-])c1)N1CCOCC1 | -11% | 0% | ? | -4% | -14% | ?
CCC1CN(CCNC(=O)c2cscn2)Cc2cc(OC)ccc2O1 (stereo not drawn) | . | . | -7%[9.04 µM] | . | . | -5%
Cc1cc(/C=C2\C=Cc3ccccc32)ccc1N(C)C | . | -2% | ? | . | -78% | -21%
CN1c2c(nc(N)[nH]c2=O)NCC1CNc1ccc(C(=O)NC(CCC(=O)O)C(=O)O)cc1 (stereo not drawn) | . | 0% | 5% | . | -7% | ?
O=C(O)CCCn1c(O)c(C=C2N=c3ccccc3=N2)sc1=S | -9% | 0% | ? | -13% | -4% | ?
CCOC(=O)c1ccc(CC(=O)c2ccc(O)cc2O)o1 | -1% | -1% | ? | 9% | -26% | 13µM*
O=C(NCCc1ccccc1)c1ccc2c(c1)CCN2S(=O)(=O)c1ccc(Cl)cc1 | . | -4% | ? | . | -2% | ?
Cn1c(=O)c2cc(NC(=O)Cc3ccccc3F)ccc2n1-c1ccc(C(C)(C)C)cc1 | -28% | ? | 23µM* | ? | -19% | 16µM*
COc1cc2nc(N3CCCN(C)CC3)nc(NC3CCN(Cc4ccccc4)CC3)c2cc1OC | 7.1µM* | 3.2µM* | 2.5µM* | 10µM* | -83% | 4µM*
CCOC(=O)C1(C)CCN1C(=O)c1ccc(SC(F)(F)F)cc1 (stereo not drawn) | -1% | 0% | 18µM* | 1% | -34% | ?
COc1ccccc1-c1cc(NC=O)c2ncc(-c3ccc(S(C)(=O)=O)cc3)n2c1 | -29% | -8% | 12µM* | -15% | -34% | 9.2µM*
O=S(=O)(c1ccc(S(=O)(=O)N(Cc2ccccc2)Cc2ccco2)cc1)N1CCCC1 | -18% | -8% | 15µM* | -7% | -16% | ?
CCOC(=O)N1CCN(C(=O)CNC(=O)c2nn(-c3ccc(OC)cc3OC)c(=O)c3ccccc23)CC1 | 3% | 16% | -8% | -3% | 5% | -17%
Cc1cc(C(=S)N2CCOCC2)c(C)n1-c1ccc(Cl)cc1 | -1% | -22% | 21µM* | 4% | 0% | 21µM*
CNC(=O)C1C(=S)NC(N)=C(C#N)C1c1ccccc1 (stereo not drawn) | ? | 0% | 26µM* | ? | 6% | 6.5µM*
CC12CCC(C(=O)Nc3cccc(Cl)c3)(C(Br)C1=O)C2(C)C (stereo not drawn) | -10% | -29% | ? | -14% | -25% | 18µM*
CCCCCCN1C[C@@H](O)[C@H](n2cc(C3CC3)nn2)C[C@@H]1c1ccc(Cl)cc1 | ? | ? | 26µM* | -27% | 16µM* | ?
CNC(=O)c1ccc(Nc2nnc(-c3ccc(C)c(S(=O)(=O)N(C)C)c3)c3ccccc23)cc1 | . | ? | -16% | . | -84% | ?
Cc1ccc(/C=C2\CC(C)CC3=C2NC(=S)NC3c2ccc(C)cc2)cc1 (stereo not drawn) | -27% | -58% | ? | ? | -7% | 15µM*
CCOC(=O)C1(Cc2cccc(Cl)c2)CCCN(C(=O)c2cc(C)n(C)n2)C1 (stereo not drawn) | -8% | -20% | ? | 14% | 4% | ?
COc1ccc(C(CNC(=O)C(C)Sc2ccccc2)N2CCOCC2)cc1 (stereo not drawn) | 14% | 6% | -11% | 15% | -3% | -3%
COC(=O)c1ccc(N2CCOCC2)c(NC(=O)Nc2cccc(OC)c2)c1 | -1% | -10% | -19% | -7% | -10% | -16%
SMILES | HT1080 IDH1KD tx | TGFb SMAD3 inh | DT40 TDP1 CPT | HT1080NT lethal | HepG2 tox | TDP1 cell noCPT
Cc1cccc(C(=O)NCC(c2cccs2)N2CCOCC2)c1 (stereo not drawn) | ? | -10% | -8% | -34% | 0% | -17%
Cn1c(N2CCCCC2)nc2c1c(=O)[nH]c(=O)n2C | -1% | 6% | -2% | -4% | -31% | -13%
COc1cc(C)nc(N(C)S(=O)(=O)c2ccccc2Cl)n1 | -18% | -14% | -20% | -20% | 2% | ?
CCCCNC(=O)C(CC)Sc1nnc(-c2cccc(F)c2)c(-c2cccc(F)c2)n1 (stereo not drawn) | . | 18% | 16µM* | . | 4% | ?
CN(C)S(=O)(=O)c1cccc(N2C(=O)CC3(CCCCC3)CC2=O)c1 | -9% | -10% | -15% | 2% | -19% | -18%
CC(C)(C)NC(=O)CSc1nc(O)cc(=O)[nH]1 | 11% | -1% | -22% | 11% | 4% | -6%
COc1ccc(Nc2nc(-c3ccc(OC)cc3)c(CCC(=O)O)s2)cc1 | -2% | 2% | 8% | 0% | 1% | -27%
CC(C)(C)NC(=O)C1c2ccccc2OCC(=O)N1Cc1ccccc1 (stereo not drawn) | 16% | . | -4% | 4% | . | -10%
CC(=O)c1ccc(C(=O)N(Cc2cccnc2)c2nc3c(C)c(C)ccc3s2)cc1 | . | ? | 23µM* | . | 0% | 16µM*
COc1cc(/C=N/NC(=O)c2ccccn2)ccc1OC(=O)c1cccs1 | -6% | -14% | 12% | -3% | -14% | -1%
COC(=O)C1=C(C)NC(C)=C(C(=O)O[C@@H]2CCCN(Cc3ccccc3)C2)[C@@H]1c1cccc([N+](=O)[O-])c1 | ? | ? | 18µM* | ? | -54% | 10µM*
C#CCn1c(S(=O)(=O)Cc2ccccc2Cl)nc(-c2ccccc2)c1-c1ccccc1 | -7% | 6% | 18µM* | -1% | -57% | ?
